From PubChem BioAssay AID1159580 (chemical genetic matrix, 2015)
Screen size: about 5,500 compounds; about 2,000 (36%) were called active. Another 18% or so got no clear call; they are omitted. Rule as the data show it: active = normalized growth mostly below about 0.91 (no sharp cut-off); inconclusive = no clear call, values can overlap the other calls; inactive = mostly above about 0.92. The list shows a part of the results.

Assay: chemical genetic growth profiling, strain panel (AID 1159580);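 also: tested at 20 µM; growth read once vehicle control cultures reached saturation at 30 °C; 1 = growth at the plate median or of vehicle wells; lower values mean less growth of the strain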
Settings: growth OD

Measured: normalized growth

CN1CCN(C(c2ccccc2)c2ccccc2)CC1
inactive: S. cerevisiae deletion strains, locus YJR075W, strain HOC1, hits give low values 1 | S. cerevisiae deletion strains, locus YKL009W, strain mrt4, hits give low values 0.963 | S. cerevisiae deletion strains, locus YKL068W, hits give low values 0.977 | S. cerevisiae deletion strains, locus YKL085W, strain MDH1 (second series), hits give low values 0.973 | S. cerevisiae deletion strains, locus YKL085W, strain MDH1, hits give low values 0.973 | S. cerevisiae deletion strains, locus YKL160W, strain elf1, hits give low values 0.965 | S. cerevisiae deletion strains, locus YKL190W, strain CNB1, hits give low values 0.974 | S. cerevisiae deletion strains, locus YKR001C, strain vps1, hits give low values 0.974 | S. cerevisiae deletion strains, locus YKR026C, strain gcn3, hits give low values 0.992 | S. cerevisiae deletion strains, locus YKR091W, strain srl3, hits give low values 0.98 | S. cerevisiae deletion strains, locus YLL001W, strain dnm1, hits give low values 0.996 | S. cerevisiae deletion strains, locus YLL026W, hits give low values 0.999 | S. cerevisiae deletion strains, locus YLL041C, strain sdh2, hits give low values 0.971 | S. cerevisiae deletion strains, locus YLR027C, strain aat2, hits give low values 0.985 | S. cerevisiae deletion strains, locus YLR039C, strain RIC1, hits give low values 1 | S. cerevisiae deletion strains, locus YLR058C, strain SHM2, hits give low values 0.999 | S. cerevisiae deletion strains, locus YLR102C, strain apc9, hits give low values 0.967 | S. cerevisiae deletion strains, locus YLR113W, strain HOG1, hits give low values 0.994 | S. cerevisiae deletion strains, locus YLR221C, strain rsa3, hits give low values 1.02 | S. cerevisiae deletion strains, locus YLR258W, strain gsy2, hits give low values 0.978 | S. cerevisiae deletion strains, locus YLR262C, strain YPT6 (second series), hits give low values 1 | S. cerevisiae deletion strains, locus YLR262C, strain YPT6, hits give low values 1.03 | S. cerevisiae deletion strains, locus YLR268W, strain sec22, hits give low values 0.965 | S. cerevisiae deletion strains, locus YLR320W, strain mms22, hits give low values 0.992 | S. cerevisiae deletion strains, locus YLR330W, strain CHS5, hits give low values 0.989 | S. cerevisiae deletion strains, locus YLR342W, strain FKS1 (second series), hits give low values 1.03 | S. cerevisiae deletion strains, locus YLR342W, strain FKS1, hits give low values 0.991 | S. cerevisiae deletion strains, locus YLR357W, strain rsc2, hits give low values 0.948 | S. cerevisiae deletion strains, locus YLR370C, strain arc18, hits give low values 0.989 | S. cerevisiae deletion strains, locus YLR371W, strain rom2, hits give low values 0.974 | S. cerevisiae deletion strains, locus YLR384C, strain iki3, hits give low values 0.965 | S. cerevisiae deletion strains, locus YLR418C, strain cdc73, hits give low values 0.934 | S. cerevisiae deletion strains, locus YML016C, strain PPZ1, hits give low values 1 | S. cerevisiae deletion strains, locus YML032C, strain rad52, hits give low values 0.959 | S. cerevisiae deletion strains, locus YML120C, strain ndi1, hits give low values 0.99 | S. cerevisiae deletion strains, locus YML124C, strain tub3, hits give low values 0.968 | S. cerevisiae deletion strains, locus YMR058W, strain fet3, hits give low values 1.01 | S. cerevisiae deletion strains, locus YMR078C, strain ctf18, hits give low values 0.973 | S. cerevisiae deletion strains, locus YMR125W, strain sto1, hits give low values 0.95 | S. cerevisiae deletion strains, locus YMR129W, hits give low values 0.996 | S. cerevisiae deletion strains, locus YMR205C, strain PFK2, hits give low values 0.963 | S. cerevisiae deletion strains, locus YMR223W, strain ubp8, hits give low values 0.991 | S. cerevisiae deletion strains, locus YMR231W, strain pep5, hits give low values 0.994 | S. cerevisiae deletion strains, locus YMR263W, strain SAP30, hits give low values 0.997 | S. cerevisiae deletion strains, locus YMR307W, strain GAS1, hits give low values 1.02 | S. cerevisiae deletion strains, locus YNL067W, strain RPL9B, hits give low values 0.996 | S. cerevisiae deletion strains, locus YNL071W, strain lat1, hits give low values 0.984 | S. cerevisiae deletion strains, locus YNL128W, strain TEP1, hits give low values 0.991 | S. cerevisiae deletion strains, locus YNL153C, strain GIM3, hits give low values 1 | S. cerevisiae deletion strains, locus YNL183C, strain NPR1, hits give low values 0.937 | S. cerevisiae deletion strains, locus YNL209W, strain ssb2, hits give low values 0.978 | S. cerevisiae deletion strains, locus YNL233W, strain BNI4, hits give low values 1 | S. cerevisiae deletion strains, locus YNL248C, strain rpa49, hits give low values 0.932 | S. cerevisiae deletion strains, locus YNL250W, strain rad50, hits give low values 0.987 | S. cerevisiae deletion strains, locus YNL271C, strain bni1, hits give low values 0.974 | S. cerevisiae deletion strains, locus YNL298W, strain CLA4, hits give low values 0.975 | S. cerevisiae deletion strains, locus YNL307C, strain MCK1, hits give low values 0.962 | S. cerevisiae deletion strains, locus YNL322C, strain KRE1 (second series), hits give low values 0.978 | S. cerevisiae deletion strains, locus YNL322C, strain KRE1, hits give low values 0.991 | S. cerevisiae deletion strains, locus YNR049C, strain mso1, hits give low values 0.99 | S. cerevisiae deletion strains, locus YNR052C, strain pop2, hits give low values 0.953 | S. cerevisiae deletion strains, locus YOL006C, strain TOP1, hits give low values 0.929 | S. cerevisiae deletion strains, locus YOL012C, strain htz1 1.39 | S. cerevisiae deletion strains, locus YOL147C, strain pex11, hits give low values 0.978 | S. cerevisiae deletion strains, locus YOR001W, strain rrp6, hits give low values 0.993 | S. cerevisiae deletion strains, locus YOR061W, strain CKA2, hits give low values 1 | S. cerevisiae deletion strains, locus YOR069W, strain VPS5, hits give low values 0.998 | S. cerevisiae deletion strains, locus YOR070C, strain gyp1, hits give low values 0.979 | S. cerevisiae deletion strains, locus YOR080W, strain dia2, hits give low values 0.986 | S. cerevisiae deletion strains, locus YOR083W, strain WHI5, hits give low values 0.948 | S. cerevisiae deletion strains, locus YOR106W, strain vam3, hits give low values 0.995 | S. cerevisiae deletion strains, locus YOR136W, strain idh2, hits give low values 0.971 | S. cerevisiae deletion strains, locus YOR144C, strain elg1, hits give low values 0.96 | S. cerevisiae deletion strains, locus YOR184W, strain ser1, hits give low values 0.994 | S. cerevisiae deletion strains, locus YOR231W, strain MKK1, hits give low values 0.987 | S. cerevisiae deletion strains, locus YOR265W, strain rbl2, hits give low values 0.98 | S. cerevisiae deletion strains, locus YOR270C, strain vph1, hits give low values 0.914 | S. cerevisiae deletion strains, locus YOR290C, strain snf2, hits give low values 0.974 | S. cerevisiae deletion strains, locus YOR316C, strain cot1, hits give low values 0.958 | S. cerevisiae deletion strains, locus YPL051W, strain arl3, hits give low values 0.979 | S. cerevisiae deletion strains, locus YPL055C, strain LGE1, hits give low values 0.975 | S. cerevisiae deletion strains, locus YPL078C, strain atp4, hits give low values 0.974 | S. cerevisiae deletion strains, locus YPL106C, strain sse1, hits give low values 0.949 | S. cerevisiae deletion strains, locus YPL240C, strain hsp82, hits give low values 1.01 | S. cerevisiae deletion strains, locus YPL241C, strain CIN2, hits give low values 0.994 | S. cerevisiae deletion strains, locus YPL256C, strain CLN2, hits give low values 0.995 | S. cerevisiae deletion strains, locus YPR119W, strain clb2, hits give low values 0.977 | S. cerevisiae deletion strains, locus YPR141C, strain kar3, hits give low values 0.954 | S. cerevisiae deletion strains, locus YPR163C, strain tif3, hits give low values 0.971 | S. cerevisiae deletion strains, locus YPR167C, strain met16, hits give low values 0.958 | S. cerevisiae deletion strains, strain wtn01, hits give low values 0.979 | S. cerevisiae strains, strain wild type, hits give low values 1.01
